# Results: paper PMC5540273 (PLoS ONE, 2017)
# Test system: T1, RSK3(Kin.Dom.2-C-terminal)
# T1 construct: gene RPS6KA2
# Settings: concentration: 1 μM, replicates: in singlicate; n = 1
# 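Note: KINOMEscan kinase panel screen.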
row,SMILES,%Inh
1,O=C1NC(=O)C(c2ccc(Cl)cc2)=C1Nc1cccc(Cl)c1 [SB-317651],23%
2,COC(=O)C(Cc1ccccc1)NC(=O)NC1CCN(c2ccnc(Nc3ccc(F)cc3)n2)C1 (stereo not shown) [GSK1379714],10%
3,COc1ccc(Nc2nccc(NCCNC(=O)Nc3cc(C)ccc3C)n2)cc1 [GSK1379899],0%
4,COc1ccc(Nc2nccc(N3CCC(NC(=O)C(C)c4ccc(Cl)cc4)CC3)n2)cc1 (stereo not shown) [GSK1379812],3%
5,Fc1ccc(-c2nc[nH]c2-c2ccncc2)cc1 [SB-217360],6%
6,CCn1c(-c2ccccc2)nc2cnccc21 [SB-733416],0%
7,CS(=O)(=O)CCNCc1nc(-c2ccc3ncnc(Nc4ccc(OCc5ccccc5)c(Cl)c4)c3c2)cs1.Cl [GW582764],0%
8,Cl.Cl.Cl.N#Cc1ccc(CCNc2nccc(-c3cccc(CN4CCNCC4)c3)n2)cc1 [GSK2137462],13%
9,Cc1cccc2c(-c3ccncn3)c(-c3ccc(F)cc3)nn12 [GW515532],19%
10,Nc1ncnc2occ(-c3ccc4c(c3)CCN4C(=O)Cc3cc(F)ccc3F)c12 [GSK2645446],16%
11,COc1cccc(CNC(=O)NC2CCN(c3ccnc(Nc4ccc(F)cc4)n3)C2)c1 (stereo not shown) [GSK1379723],0%
12,COc1ccc(CSc2nnc(-c3ccc4ncsc4c3)o2)cc1C(F)(F)F,0%
13,CCCCc1nn2ncccc2c1-c1ccnc(NC2CC2)n1 [GW684374],0%
14,CCc1ccc(-c2ccc3c(c2)-c2n[nH]cc2S(=O)(=O)N3C)cc1,17%
15,COc1ccc(-c2coc3ccc(-c4nnc(C)o4)cc23)cc1,8%
16,Cc1nccc(-c2c(-c3ccc(F)cc3)ncn2CCCN2CCOCC2)n1.Cl [SB-282975],0%
17,Cc1ccc(NC(=O)Nc2ccccc2)cc1-c1ccc(C(=O)Nc2ccncc2)cc1 [GSK1398471],7%
18,CC(C)c1cc(-c2ccc3c(N)n[nH]c3c2)nc(N)n1 [GSK2250882],5%
19,COc1cccc(NC(=O)Nc2ccc(C)c(-c3ccc(C(=O)Nc4ccncc4)cc3)c2)c1 [GSK1398474],19%
20,CSc1ccc(-c2nc3n(c2-c2ccncc2)CCC3)cc1 [SKF-105561],35%
21,COC(=O)c1cccc(NC(=O)NC2CCN(c3ccnc(Nc4ccc(F)cc4)n3)C2)c1 (stereo not shown) [GSK1379725],0%
22,Fc1ccc(-c2nn3cccc(F)c3c2-c2ccncc2)cc1 [GW475620],0%
